HP1b binding inh: HP1-beta chromodomain-methylated histone interaction inhibition | P83916 | AlphaScreen HP1-beta / biotin-H3K9me3 peptide binding | Potency, µM (doses to about 114 µM), without a hit: at the highest dose activity change, negative = inhibition, usual class: inhibitors | 390,000 compounds, 0.56% hits | AID 540317; note: potency is the fitted concentration of half-maximal effect; nearly all actives have a fitted effect of over 70% in size
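Compound inhibition of the preformed complex between 50 nM HP1-beta and 50 nM biotinylated H3K9me3 peptide was read by AlphaScreen. Buffer was PBS pH 7.4 with 0.01% Tween-20. Incubations ran 30 min at room temperature, with 10 ug/mL donor/acceptor beads.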
Six1-Eya2 blk: Six1/Eya2 interaction inhibition. AID 651725. Q15475+O00167. activity change, % (test concentration not listed). 360,000 compounds, 0.56% hits. AlphaScreen GST-Six1/His-Eya2 binding, biochemical; active compounds read low; in the data active = activity change below about -65%; inconclusive = mostly about -30% to -63%; note: % is set by controls: 0 for no effect and ±100 for the full control effect
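Homogeneous AlphaScreen proximity assay pairing GST-Six1 with His-tagged Eya2 (added as 5X mix: 250 nM and 500 nM) in 50 mM Tris pH 8.0, 300 mM NaCl, 1 mM TCEP. Glutathione donor and nickel acceptor beads; 1 h, 37 °C, dark.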
G9a inh: G9a (human) methyltransferase inhibition. G9a H3K9 monomethylation, AlphaScreen, 2 h. AID 504332. Potency, µM (highest dose often 102 µM), inactives show at the highest dose activity, negative = inhibition, actives largely listed as inhibitors. Q96KQ7. 350,000 compounds, 8.8% hits; note: potency is the fitted concentration of half-maximal effect; % is set by controls: 0 for no effect and ±100 for the full control effect; nearly all actives have a fitted effect of over 75% in size
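Chemiluminescent proximity detection of H3K9 monomethylation, read after 10 min bead incubation in the dark. Reaction: 20 nM G9a, 500 nM biotin-H3K9 peptide, 20 uM SAM cofactor, 2 h, room temperature, following 15 min enzyme-compound preincubation.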
CtBP-E1A inh: blocks the CtBP interaction with E1A | AlphaScreen GST-E1A/His-CtBP binding, 1536-well; active compounds read low | activity change, % (test concentration not listed) | 340,000 compounds, 0.49% hits | AID 651724; in the data active = activity change below about -65%; inconclusive = mostly about -30% to -63%; note: % is set by controls: 0 for no effect and ±100 for the full control effect
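In 5 uL wells, 23 nL compound meets equimolar GST-E1A and His-CtBP (5X stock 125 nM each) for 2 h, 37 °C. Beads (5X, 50 ug/mL) then 1 h, 37 °C, dark.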
JMJD2A Tudor: blocks the human JMJD2A Tudor domain. O75164. AlphaScreen JMJD2A-Tudor / H3K4me3 peptide binding. Potency, µM (doses to about 114 µM), for the others: at the highest dose activity change, negative = inhibition, usual class: inhibitors. 390,000 compounds, 4.4% hits. AID 504339; note: potency is the fitted concentration of half-maximal effect; % is set by controls: 0 for no effect and ±100 for the full control effect; nearly all actives have a fitted effect of over 50% in size
Target sequence (O75164 whole entry, looked up, the tested form may be a part): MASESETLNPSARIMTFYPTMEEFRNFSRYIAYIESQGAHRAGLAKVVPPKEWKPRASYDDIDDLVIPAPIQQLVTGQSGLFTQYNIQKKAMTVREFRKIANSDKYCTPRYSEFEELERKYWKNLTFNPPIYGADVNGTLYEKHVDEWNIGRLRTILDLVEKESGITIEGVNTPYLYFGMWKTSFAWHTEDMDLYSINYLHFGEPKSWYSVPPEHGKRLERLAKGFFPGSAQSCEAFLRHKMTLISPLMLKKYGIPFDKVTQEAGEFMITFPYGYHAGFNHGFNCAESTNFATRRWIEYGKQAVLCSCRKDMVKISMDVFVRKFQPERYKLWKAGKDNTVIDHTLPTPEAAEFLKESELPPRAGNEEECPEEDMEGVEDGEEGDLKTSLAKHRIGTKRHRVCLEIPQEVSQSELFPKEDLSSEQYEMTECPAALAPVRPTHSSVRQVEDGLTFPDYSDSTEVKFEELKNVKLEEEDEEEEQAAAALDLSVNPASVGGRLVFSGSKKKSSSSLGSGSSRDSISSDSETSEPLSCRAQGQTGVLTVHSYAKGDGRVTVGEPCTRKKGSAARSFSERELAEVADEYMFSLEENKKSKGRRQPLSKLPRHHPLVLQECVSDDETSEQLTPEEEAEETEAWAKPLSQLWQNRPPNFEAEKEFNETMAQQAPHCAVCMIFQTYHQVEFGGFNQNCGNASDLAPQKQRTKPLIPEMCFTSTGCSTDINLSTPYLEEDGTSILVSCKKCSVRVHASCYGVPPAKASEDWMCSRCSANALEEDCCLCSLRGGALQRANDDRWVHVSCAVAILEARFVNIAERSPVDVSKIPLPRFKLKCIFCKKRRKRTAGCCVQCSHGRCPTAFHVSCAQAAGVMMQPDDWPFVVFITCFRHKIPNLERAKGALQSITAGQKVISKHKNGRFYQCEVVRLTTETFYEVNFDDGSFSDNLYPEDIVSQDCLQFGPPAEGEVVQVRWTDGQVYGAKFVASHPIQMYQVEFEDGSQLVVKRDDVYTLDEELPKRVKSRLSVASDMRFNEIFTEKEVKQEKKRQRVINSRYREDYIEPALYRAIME
BAZ2B block: blocks human BAZ2B | 360,000 compounds, 4.4% hits | AID 504333 | Potency, µM (doses to about 114 µM), for inactives: at the highest dose activity change, negative = inhibition, usual class: inhibitors | AlphaScreen BAZ2B-H3K14Ac peptide displacement; note: potency is the fitted concentration of half-maximal effect; % is set by controls: 0 for no effect and ±100 for the full control effect; nearly all actives have a fitted effect of over 60% in size
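Multi-concentration screen (max 110 uM) measuring displacement of acetylated histone H3 peptide from BAZ2B by AlphaScreen, using 50 nM protein, 50 nM peptide and 10 ug/mL streptavidin donor plus Ni-chelate acceptor beads.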
An asterisk follows results filed as active; ? = inconclusive; nt = not tested or not shown; [ ] = dose if it differs, or a comment. Sampled rows, rich in hits. Any-hit rate of the full collection: about 10%. Unless noted, calls come from the whole dose curve; as a rule, active = well fitted inhibition curve with a large enough effect; inconclusive = small, poorly fitted or top-dose-only effect; inactive = no such curve, though single readings can be large or run the other way.

SMILES	HP1b binding inh	Six1-Eya2 blk	G9a inh	CtBP-E1A inh	JMJD2A Tudor	BAZ2B block
O=C(NCCN1C(=O)S/C(=C\c2cccnc2)C1=O)c1cc(S(=O)(=O)N2CCOCC2)ccc1F	40%	-3	40µM*	nt	?	-6%
Cc1ccc(NCc2cccn2-c2nnc(N3CCCCCC3)s2)cc1	-16%	nt	-34%[59 µM]	nt	?	-8%[57.1 µM]
O=C(Nc1ccc(-n2cnnn2)cc1)c1cn2ccccc2n1	31%	7	-20%	-17	-8%	-7%
Cc1cc(C)n2ncc(C(=O)Nc3ccc4c(c3)CCC4)c2n1	nt	nt	nt	nt	-9%	nt
CCOC(=O)c1nnn(CC(=O)NC(=O)Nc2ccc(F)cc2)c1C(=O)OCC	8%	?	2%	nt	-25%	35%
CC(NC(=O)c1ccco1)C(c1cccs1)N1CCN(c2ccc(F)cc2)CC1 (stereo not drawn)	-15%	-4	50µM*	1	-35%	50µM*
C=CCn1c(-c2ccccc2)c[nH]c1=S	?	-13	?	-15	7.9µM*	-34%
O=C(CNc1cccc(S(=O)(=O)N2CCOCC2)c1)Nc1ccc(C(F)(F)F)cc1	35%	4	?	4	-3%	10%
CCOc1cc(C2C(C(=O)OC)=C(C)NC3=C2C(=O)c2ccccc23)c(Br)cc1OC (stereo not drawn)	-12%	nt	-8%[59 µM]	nt	-26%	-26%
COc1cc(CN(CC2CCCO2)C(=O)c2ccc(F)cc2)cc(OC)c1OC (stereo not drawn)	0%	nt	4%[59 µM]	nt	0%	0%
COc1cc(NC(=O)CC(C)n2ccnc2)cc(OC)c1 (stereo not drawn)	32%	16	5%	19	-5%	1%
CCOC(=O)C1=C(C)Nc2nc(SCC)nn2C1c1ccc(OC)cc1 (stereo not drawn)	14%	6	25%[12.7 µM]	-1	12%[57.1 µM]	4%
COc1cc(N=Nc2ccc(C)cc2S(N)(=O)=O)c(C)cc1N	20µM*	?	nt	?	6.3µM*	nt
Cc1nnc(Nc2ccc(C(=O)O)cc2)[nH]c1=O	15%	7	3%	7	0%	-4%
O=C(NCc1ccccc1)c1cc(C2CCCCN2C(=O)OCCF)on1 (stereo not drawn)	nt	0	nt	-2	nt	nt
O=C(Nc1ccc2c(c1)OCCO2)C1c2ccccc2OCC(=O)N1Cc1ccco1 (stereo not drawn)	nt	-10	nt	-11	nt	nt
CNc1cncc(-c2cccc(NS(C)(=O)=O)c2)n1	nt	?	nt	-67*	nt	nt
O=c1[nH]cnc2c1ncn2C1CCC(CO)O1 (stereo not drawn)	nt	-2	nt	5	nt	nt
COc1ccc(NS(=O)(=O)c2ccc3nc(COc4ccc(Cl)c(C)c4)[nH]c3c2)cc1	1%	2	45µM*	4	-26%	-3%
O=C(Nc1nnc(C2CC2)s1)C1Cc2ccccc2CN1C(=O)c1ccco1 (stereo not drawn)	?	-18	20µM*	-9	?	50µM*
C/C(=N\Nc1ccccc1)c1c(O)cc(C)oc1=O	48%	7	2.5µM*	5	-12%	-13%
O=C(c1cnccn1)N1CCC2(CC1)CCN(c1ccncc1)CC2	nt	nt	-6%[12.7 µM]	nt	nt	nt
COc1ccc(-c2ccc3c(N)c(C(=O)c4cccc(OC)c4)sc3n2)cc1	69%	16	50µM*	18	-9%	-18%
CCCc1nn(-c2ccccc2)c2c1C(c1cccs1)C(C#N)=C(N)O2 (stereo not drawn)	-27%	3	?	-4	?	40µM*
CCOC(=O)C1=C(C)NC2=C(C(=O)c3ccccc32)C1c1ccc(O)cc1 (stereo not drawn)	-24%	?	?	-16	?	?
SMILES	HP1b binding inh	Six1-Eya2 blk	G9a inh	CtBP-E1A inh	JMJD2A Tudor	BAZ2B block
CCNS(=O)(=O)c1ccc(NC(=O)c2ccc(Cn3cc([N+](=O)[O-])cn3)o2)cc1	1%	7	50µM*	5	-10%	16%
O=C(NCc1n[nH]c(=S)n1-c1ccccc1)c1ccco1	27%	3	8.9µM*	5	16µM*	8%
COc1ccc(S(=O)(=O)Nc2nc3ccccc3nc2Nc2cccc(C(=O)O)c2)cc1	53%	-16	45µM*	nt	-6%	-19%[57.1 µM]
c1ccc(CCCN2CCOCC2)cc1	?	-3	50µM*	8	20µM*	?
O=C(NNc1nc2ccccc2s1)Nc1ccccc1	21%	-3	2%[59 µM]	-7	-21%	-34%
CCc1ccc(NC(=O)Cc2c(C(=O)O)n(C)c3ccccc23)cc1	21%	-1	?	5	-13%	28µM*
Cc1cc(C)c2c(=O)[nH]c(SCC(=O)c3ccc(C)c(C)c3)nc2n1	24%	-19	50µM*	-17	2%	-13%
Cc1cccc(COC[C@H](Cc2ccccc2)N2CCN(C(=O)c3ccc(C(F)(F)F)cc3)CCC2=O)c1	nt	-4	nt	6	nt	nt
CCOc1cc(CNc2ccc(O)cc2)ccc1OCc1ccc(Cl)cc1Cl	-38%	-28	?	?	79µM*	?
Cc1ccc(Cn2cc(S(=O)(=O)c3cccc(Cl)c3)c(=O)c3cc(F)c(N4CCCCC4)cc32)cc1	37%	nt	8%[59 µM]	nt	-1%	-3%
CN(C)CCCn1c(=S)[nH]c2sc3c(c2c1=O)CCCC3	?	-21	7.9µM*	3	22µM*	?
COc1cc2c(cc1OC)/C(=C/C(=O)c1ccc(OC)c([N+](=O)[O-])c1)NCC2	15%	-14	8%	-22	-22%	-1%
CC(=O)Nc1cc(-c2cccc(F)c2)cn2c(-c3ccc(S(C)(=O)=O)cc3)cnc12	nt	-7	nt	-5	nt	nt
O=C(NCCc1csc(-c2ccc(C(F)(F)F)cc2)n1)c1cccs1	50%	-6	14%[59 µM]	2	3%	10%
c1cncc(CNc2ncnc3ccc(-c4ccco4)cc23)c1	nt	nt	?	nt	nt	-9%
COc1ccc(C2=Nn3c(nnc3-c3ccncc3)SC2)cc1	27%	-13	?	-21	-8%	6%
CC(=O)Nc1ccc(S(=O)(=O)Nc2nc3ccccc3nc2Nc2ccccc2)cc1	33%	6	?	3	-12%	-39%
O=C(NNC(=S)NC(=O)c1cccs1)c1ccc(NC(=O)c2ccccc2)cc1	13%	0	2%[59 µM]	7	-27%	-3%
CCn1c(=O)cc(SCC(=O)Nc2cc(Cl)ccc2OC)c2ccccc21	22%	nt	-7%[59 µM]	nt	-7%	-27%
O=C(CCNS(=O)(=O)c1ccc(Br)cc1)NCc1ccc(Cl)cc1	19%	3	4%[59 µM]	4	?	-4%
CCn1c2ccccc2c2nnc(SCC(=O)NC3CCS(=O)(=O)C3)nc21 (stereo not drawn)	24%	8	40µM*	-9	-14%	-31%
O=C(CNC(=O)[C@@H]1Cc2ccccc2CN1)Nc1ccc2c(c1)OCCO2	14%	2	40µM*	4	-15%	?
O=C(O)c1ccc2c(c1)C(=O)N([C@H](Cc1ccccc1)C(=O)O)C2=O	nt	nt	4%[12.7 µM]	nt	-28%	79µM*

High-throughput results as filed in PubChem BioAssay.
